The values that follow come from PubChem BioAssay (Tox21).

A number with no mark means an inactive call. Records with an inconclusive call do not appear. The source made the active and inactive calls. The call rests on the fitted dose curve; in most records, active means well fitted curve in the direction sought with a large enough effect in the repeat runs; inconclusive means weak or mixed curves; inactive means no such curve, though single readings can be large; an effect the other way counts as inactive or inconclusive.

Assay [1] in a line: qHTS RealTime-Glo MT Cell Viability Assay in HEK293 cells - 40 hour (AID 1224874). Further: nearly all actives have a fitted effect of over 50% in size. Further: potency means the concentration at half of the fitted maximal effect. Particulars: RealTime-Glo luminescence; max response: hits give low values. The method in brief:
(§1)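 HEK293 cells mixed with RealTime-Glo reagents (NanoLuc plus cell-permeant prosubstrate) at 600 cells/well, preincubated 5 h at 37 C/5% CO2, then given 23 nL compound in DMSO. Nonlytic luminescence from viable cells was read at 0, 8, 16, 24, 32 and 40 h.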
Background: qHTS replaces the single test concentration by a dilution series.

Assay [2] can be described thus: A CellTox Green Cytotoxicity Assay to monitor cytotoxicity in HEK293 cells - 24 hour (AID 1224875). Further: nearly all actives have a fitted effect of over 45% in size. Further: potency means the concentration at half of the fitted maximal effect. On activity change: series mostly up to about 77 µM. The method in brief: (§2)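 HEK293 cells premixed with CellTox Green dye were seeded at 600 cells/well and left 5 h at 37 C/5% CO2 before pin transfer of 23 nL compound in DMSO. Fluorescence from dye bound to dead-cell DNA was read during 40 h treatment.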
A short description of assay [3]: A CellTox Green Cytotoxicity Assay to monitor cytotoxicity in HepG2 cells - 16 hour (AID 1224876). Further: nearly all actives have a fitted effect of over 45% in size. Further: potency means the concentration at half of the fitted maximal effect. The method in brief:
(§3)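 HepG2 cells were seeded together with the CellTox Green dye at 600 cells/well, left 5 h at 37 C/5% CO2, then given compounds in DMSO. Fluorescence from dye bound to dead-cell DNA was read repeatedly over 40 h of treatment at 37 C.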

Assay [4] is described as follows: qHTS RealTime-Glo MT Cell Viability Assay in HepG2 cells - 32 hour (AID 1224877). Further: nearly all actives have a fitted effect of over 55% in size. Further: potency means the concentration at half of the fitted maximal effect. In a few lines: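 qHTS, HepG2, 600 cells/well, RealTime-Glo (NanoLuc + prosubstrate) added with cells; 5 h preincubation; DMSO compound addition; 37 C; luminescence at 0/8/16/24/32/40 h.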
Assay [5] can be described thus: A CellTox Green Cytotoxicity Assay to monitor cytotoxicity in HepG2 cells - 24 hour (AID 1224878). Further: nearly all actives have a fitted effect of over 45% in size. Further: potency means the concentration at half of the fitted maximal effect. In a few lines:
as §3

A short description of assay [6]: A CellTox Green Cytotoxicity Assay to monitor cytotoxicity in HepG2 cells - 40 hour (AID 1224879). Further: nearly all actives have a fitted effect of over 40% in size. Further: potency means the concentration at half of the fitted maximal effect. The method in brief:
as §3

Assay [7] can be described thus: qHTS RealTime-Glo MT Cell Viability Assay in HEK293 cells - 0 hour (AID 1224880). Further: top concentration of the series differs between compounds; nearly all actives have a fitted effect of over 45% in size. In a few lines: as §1
Assay [8] is described as follows: A CellTox Green Cytotoxicity Assay to monitor cytotoxicity in HEK293 cells - 32 hour (AID 1224881). Further: nearly all actives have a fitted effect of over 40% in size. Further: potency means the concentration at half of the fitted maximal effect. The method in brief:
as §2

Assay [9] can be described thus: A CellTox Green Cytotoxicity Assay to monitor cytotoxicity in HepG2 cells - 0 hour (AID 1224882). Further: nearly all actives have a fitted effect of over 35% in size. The method in brief:
as §3

The nature of assay [10]: A CellTox Green Cytotoxicity Assay to monitor cytotoxicity in HepG2 cells - 32 hour (AID 1224883). Further: nearly all actives have a fitted effect of over 50% in size. Further: potency means the concentration at half of the fitted maximal effect. In a few lines: as §3
On the % scale 0 is the no-effect control and ±100 the full control effect.

As for `CC(C)(C)c1cc(CCC(=O)OCCSCCOC(=O)CCc2cc(C(C)(C)C)c(O)c(C(C)(C)C)c2)cc(C(C)(C)C)c1O`, the max response in assay [1] is 2.76%. In addition, the Potency result in [2], in assay [3], in [4], in assay [5], in assay [6] and in assay [7] was “inactive” in each case. Further, the Potency entry in assay [8], in assay [9] and in [10] was “inactive” throughout.

Turning to `CCSCC`, in [1], the max response was 8.26%. Besides, the Potency result in assay [2], in assay [3], in assay [4], in assay [5], in [6] and in assay [7] was “inactive” each time. For the same compound, the Potency entry in assay [8], in [9] and in [10] was “inactive” in each case.

On to `CCCCCCCCc1ccc(Nc2ccc(CCCCCCCC)cc2)cc1`, for which the max response in assay [1] is -0.6%. Besides, the Potency entry in [2], in [3], in assay [4], in assay [5], in assay [6] and in assay [7] was “inactive” each time. The Potency entry in assay [8] and in assay [10] was “inactive” throughout.

Turning to `CC1(C)[C@H](C(=O)OCc2cccc(Oc3ccccc3)c2)[C@@H]1C=C(Cl)Cl`, the max response in assay [1] is 4.05%. The Potency result in assay [2], in assay [3], in [4], in assay [5], in assay [6] and in assay [7] was “inactive” in each case. In addition, the Potency result in assay [8], in [9] and in assay [10] was “inactive” throughout.

Regarding `CN1CCN(c2ccccc2/C=C2\SCCN(c3ccc(Cl)c(Cl)c3)C2=O)CC1`, the Potency in assay [1] is 12.3 µM (active); in assay [2], 49 µM (active); in assay [3], 49 µM (active); in assay [4], 21.9 µM (active); in [5], 24.5 µM (active); in assay [6], 19.5 µM (active). In addition, the Potency in assay [8] was 49 µM (active); in [10] it was 21.9 µM (active). Besides, the Potency entry in assay [7] and in assay [9] was “inactive” each time.

For `COC(=O)c1ccc([N+](=O)[O-])cc1`, the max response in assay [1] is -4.75%. Further, the Potency result in [2], in [3], in assay [4], in [5], in assay [6] and in assay [7] was “inactive” each time. Further, the Potency result in assay [8], in assay [9] and in [10] was “inactive” each time.

Take `CCN(CCC#N)c1ccc(N=Nc2ccc([N+](=O)[O-])cc2)cc1`: the max response in [1] was 0.454%. Also, the Potency entry in assay [2], in [3], in assay [4], in assay [5], in assay [6] and in assay [7] was “inactive” each time. Moreover, the Potency entry in assay [8], in [9] and in assay [10] was “inactive” throughout.

For `Cn1ccnc1`, the max response in assay [1] is 9.06%. Moreover, the Potency entry in assay [2], in assay [3], in [4], in assay [5], in assay [6] and in assay [7] was “inactive” throughout. In addition, the Potency entry in assay [8], in assay [9] and in assay [10] was “inactive” throughout.

Take `Cc1cccc(C)c1C`: in [1], the max response is 4%. Further, the Potency entry in assay [2], in assay [3], in assay [4], in assay [5], in [6] and in assay [7] was “inactive” in each case. For the same compound, the Potency result in assay [8] and in assay [10] was “inactive” each time.

Turning to `COCCC(=O)OC`, the max response in assay [1] was 1.08%. In addition, the Potency result in [2], in assay [3], in [4], in assay [5], in assay [6] and in [7] was “inactive” throughout. The Potency result in [8], in assay [9] and in [10] was “inactive” each time.

Turning to `O=C(c1ccccc1)c1ccc(Cl)cc1`, in assay [1], the max response is 0.405%. The Potency entry in assay [2], in [3], in assay [4], in [5], in assay [6] and in assay [7] was “inactive” each time. Moreover, the Potency entry in assay [8], in assay [9] and in assay [10] was “inactive” throughout.

With `c1ccc(-c2nc3ccccc3[nH]2)cc1`, in assay [1], the Potency is 21.9 µM (active). The Potency result in [2], in [3], in [4], in assay [5], in assay [6] and in assay [7] was “inactive” throughout. Besides, the Potency entry in assay [8], in [9] and in [10] was “inactive” each time.

`C=C(C)C1CCC(C)CC1O` (stereo not drawn): the max response in assay [1] is 5.16%. Also, the Potency entry in assay [2], in assay [3], in assay [4], in [5], in [6] and in [7] was “inactive” in each case. The Potency result in assay [8], in assay [9] and in assay [10] was “inactive” throughout.

`CO[Si](OC)(c1ccccc1)c1ccccc1`: the max response in assay [1] is -18.7%. The Potency result in assay [2], in [3], in assay [4], in assay [5], in [6] and in assay [7] was “inactive” throughout. Besides, the Potency entry in assay [8], in [9] and in [10] was “inactive” in each case.

For `CCc1cccc(CC)c1`, the max response in [1] is 23.9%. Also, the Potency result in assay [2], in assay [3], in [4], in assay [5], in [6] and in assay [7] was “inactive” throughout. For the same compound, the Potency entry in assay [8], in [9] and in assay [10] was “inactive” each time.

As to `c1ccc(-c2ccccc2-c2ccccc2)cc1`, the max response in assay [1] was -10.2%. For the same compound, the Potency entry in [2], in assay [3], in assay [4], in assay [5], in assay [6] and in assay [7] was “inactive” in each case. For the same compound, the Potency entry in assay [8], in assay [9] and in assay [10] was “inactive” in each case.

`CCCCCCCCCCCCS(=O)(=O)Cl`: the max response in assay [1] is 12.1%. Moreover, the activity change in [2] is -0.292% [at 15.8 µM, hits give high values]. The cytotoxicity increase in assay [3] is -10.9% [at 15.8 µM]; in assay [6] it was -19.9% [at 15.8 µM]; in assay [8], -1.06% [at 15.8 µM]; in [10] it was -17.3% [at 15.8 µM]. In addition, the activity change, negative = cytotoxic in assay [4] was 9.6% [at 15.8 µM]. For the same compound, the cytotoxicity in [5] is -12.5% [at 15.8 µM]; in [9] it was -7.13% [at 15.8 µM]. For the same compound, in assay [7], the activity change, negative = cytotoxicity is -1.06% [at 15.8 µM].

Turning to `CC(C)C(=O)C(C)C`, the max response in assay [1] is 8.37%. Moreover, the Potency result in assay [2], in assay [3], in [4], in assay [5], in assay [6] and in assay [7] was “inactive” throughout. The Potency entry in assay [8], in assay [9] and in assay [10] was “inactive” throughout.

Consider `O=C1OC(=O)c2cc(-c3ccc4c(c3)C(=O)OC4=O)ccc21`, for which the max response in assay [1] was 0.595%. The Potency result in assay [2], in assay [3], in assay [4], in assay [5], in assay [6] and in assay [7] was “inactive” in each case. Further, the Potency result in assay [8], in [9] and in [10] was “inactive” in each case.
